Measurements reported in PubChem BioAssay (NCI).
The panel holds about 79,000 compounds, 15% with a hit somewhere; the sample as a whole holds those more often. Unmarked numbers belong to inactive results. Activity calls are given as the source filed them. No stated cut-off is given here; in the data, active means growth inhibition above about 70%; inactive means the rest.

Assays:
[1] = NCI Yeast Anticancer Drug Screen. Data for the rad50 strain (AID 155);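 further: 0% = growth of vehicle-only cultures of the same strain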; conditions: S. cerevisiae rad50 strain growth inhibition; at 50.0 µM; active compounds read high
In short: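 Relative growth inhibition (compound vs vehicle) was measured in yeast with a defined repair-gene alteration.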

[2] = NCI Yeast Anticancer Drug Screen. Data for the mec2-1 strain (AID 157); conditions: S. cerevisiae mec2-1 strain, at 50.0 µM, active compounds read high
In short: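 Cells of the genetically defined mec2-1 yeast strain are incubated with test compound. Inhibition of growth is calculated against vehicle-treated controls.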

[3] = NCI Yeast Anticancer Drug Screen. Data for the sgs1 mgt1 strain (AID 161);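 further: 0% = growth of cultures given vehicle only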; conditions: S. cerevisiae sgs1 mgt1 strain, at 50.0 µM, active compounds read high
In short: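 Test agents were incubated with a DNA-repair-mutant yeast strain. Growth was then read and compared against vehicle-treated controls.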

[4] = NCI Yeast Anticancer Drug Screen. Data for the cln2 rad14 strain (AID 165);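 further: 0% = growth equal to vehicle treated cultures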; conditions: S. cerevisiae cln2 rad14 strain, at 50.0 µM, active compounds read high
In short: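 The screen exposed genetically defined yeast (cln2 rad14) to test compounds and scored growth inhibition relative to vehicle-treated controls.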

[5] = NCI Yeast Anticancer Drug Screen. Data for the bub3 strain (AID 167); conditions: S. cerevisiae bub3 mutant strain, at 50.0 µM, active compounds read high
In short: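 Screening used yeast with an engineered genetic alteration affecting cell cycle control. Compound-exposed cultures were compared with vehicle cultures, and reduced growth was taken as inhibition.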

[6] = NCI Yeast Anticancer Drug Screen. Data for the mlh1 rad18 strain (AID 175); conditions: S. cerevisiae mlh1 rad18 strain growth inhibition; at 50.0 µM; active compounds read high
In short: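 Compound-treated yeast growth, normalised to vehicle controls. Strain bears defined DNA repair mutations.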

SMILES	growth inhibition [1]	growth inhibition [2]	growth inhibition [3]	growth inhibition [4]	growth inhibition [5]	growth inhibition [6]
CCOC(=O)c1cc(-c2ccc(OC)c(OC)c2)c[nH]1	14.6%	-2.3%	40.2%	12.6%	23.1%	28%
CCC[N+](C)(C)C	5.65%	-28.2%	-1.15%	6.4%	1.6%	-5.45%
CCCc1c[nH]c(-c2ccc(-c3cc(CCC)c(C=O)[nH]3)s2)c1	-44.8%	-22.8%	-35.9%	-2.8%	-28.9%	-56.7%
CCN(CC)C(=O)C1C(C=C(C)C)C1(C)C (stereo not given)	6.95%	20.4%	12.2%	5.3%	-10.1%	7.55%
CCC(Cl)COP(=O)(OCC(Cl)CC)O/C(C)=C(/C)P(=O)(OCC(Cl)CC)OCC(Cl)CC (stereo not given)	32.9%	29.6%	42.4%	47.1%	8.6%	69%
CC(C)CC(=O)NC(C(=O)NC(C(=O)NC(CC(C)C)C(O)CC(=O)NC(C)C(=O)NC(CC(C)C)C(O)CC(=O)O)C(C)C)C(C)C (stereo not given)	5.8%	-18.4%	-20.9%	7.6%	5.95%	-9.75%
C/C=C\c1ccc2oc(-c3ccc4c(c3)OCO4)c(C)c2c1	3.2%	9.9%	6.15%	-57.8%	-4.6%	-11.3%
CC(=O)CC(=O)NC12CC3CC(CC(C3)C1)C2	-12.4%	-18.3%	-27.6%	-3.95%	-23.1%	-1.55%
Cc1c([O-])[n+]2cccc3ccn(c1=O)c32	-28.7%	-13.6%	-16.7%	-11.1%	-2.4%	12.1%
COc1ccc(N2C(=O)C3c4[nH]c5ccc(OC)cc5c4C4CCC(C(C)(C)C)CC4C3C2=O)cc1 (stereo not given)	22.1%	12.6%	-5.45%	-24%	16.1%	20.5%
OCCNCc1cccc(-c2ccccc2)c1O	24.6%	3%	15.9%	-18.8%	8.2%	16.9%
CC1=COC2(CC1)OC1CC3C4CCC5CC(O)CCC5(C)C4CCC3(C)C1C2C (stereo not given)	72.5% (active)	60%	87.3% (active)	45.5%	39.5%	83% (active)
O=C(Nc1ccc(Br)cc1C(F)(F)F)C(F)(F)F	6%	-5.7%	-2.15%	-28.9%	1.9%	-16.2%
Cc1ccc(NC2=CC(=O)C(=O)c3ccccc32)cc1C	35%	13.1%	19.4%	11.4%	34%	26.5%
CC(=O)c1cc(Cl)ccc1Cl	23.9%	-6.2%	-0.8%	33%	-3.05%	26.1%
Cc1cc(=O)[nH]c2cc(O)c(C(=O)O)cc12	-2.95%	3.7%	-0.3%	-54.5%	1.6%	-8.15%
O=C(c1ccc(F)cc1)c1ccc([N+](=O)[O-])cc1	8.85%	8.1%	-1.7%	-19.9%	-14.1%	12.1%
Cn1cc(N=P(c2ccccc2)(c2ccccc2)c2ccccc2)c(=O)n(C)c1=O	-5.8%	4.15%	-11.1%	1.35%	-2.15%	5.55%
COC(=O)CC[C@@H](NC(=O)C(C)NC(=O)COC1C(O)C(COC(=O)CCCCCCCCCCNC(=O)c2ccc([N+](=O)[O-])c3[nH]c4cc(Br)ccc4c(=O)c23)OC(OCc2ccccc2)C1NC(C)=O)C(N)=O (stereo not given in full)	-14.5%	-10.7%	-17.6%	1.5%	-5.75%	-16.6%
COc1ccc(C(=O)/C=C/c2ccc(OCCCOc3ccc(/C=C/C(=O)c4ccc(OC)cc4)cc3)cc2)cc1	-7.3%	-19.9%	3.6%	-24.6%	-19.9%	-27.4%

SMILES	growth inhibition [1]	growth inhibition [2]	growth inhibition [3]	growth inhibition [4]	growth inhibition [5]	growth inhibition [6]
Cn1cnc([N+](=O)[O-])c1Sc1nccn1-c1ccccc1	-10.8%	-7.1%	-7.8%	22.2%	0.75%	-2.85%
C[CH2][Ge]([CH2]C)[CH2]C.C[CH2][Ge]([CH2]C)[CH2]C.C[CH2][Ge]([CH2]C)[S][Ge]([CH2]C)[CH2]C	25.1%	29.5%	52.7%	40.4%	35.9%	6.75%
CN(C)COC(=S)SCC(=O)O	8.4%	-0.85%	2.6%	-26.6%	-3.05%	-1.9%
Cc1ccc(S(=O)(=O)N/N=C2\CC[C@H]3[C@@H]4CC=C5C[C@@H](O)CC[C@]5(C)[C@H]4CC[C@]23C)cc1	95.3% (active)	95.3% (active)	76.3% (active)	97% (active)	90.6% (active)	96% (active)
CC(=O)CC(=O)NCCCc1ccccc1	-18.8%	-33.4%	-21.6%	3.5%	-6.9%	-11.9%
Cc1ccc(S(=O)(=O)N/N=c2/sc3ccccc3n2C)cc1	-35%	-19.1%	-33.5%	-7.85%	-8.2%	-22.3%
CC(C)(CC(=O)Nc1ccccc1)C(=O)O	-11.8%	-7.05%	-19.4%	-12.1%	-56.9%	-0.4%
CCCCN(CCCC)CCC(O)c1cc(C(F)(F)F)nc2c(C(F)(F)F)cccc12 (stereo not given)	-0.6%	25.7%	0.45%	49.2%	13.3%	41.1%
CCOC(=O)NN1C(=O)c2cccc3c([N+](=O)[O-])ccc(c23)C1=O	86.2% (active)	61.9%	93.5% (active)	88.4% (active)	78.3% (active)	85.8% (active)
NC(CCS(N)(=O)=O)C(=O)O (stereo not given)	-9.45%	-5.3%	-1.85%	-2.7%	5.5%	-10.9%
Cc1ccccc1N1CCOS(=O)OC(C)C1 (stereo not given)	-3.6%	23.7%	64.8%	39.9%	55.3%	57.5%
O=c1cc(NCc2c(Cl)cccc2[N+](=O)[O-])[nH]c(=O)[nH]1	-8.8%	37.5%	14.7%	-7.9%	15%	-5.3%
O=C(O)C1CC(Cl)C(O)C(Cl)C1 (stereo not given)	-6.9%	8.4%	8.95%	-56.3%	-6.65%	9%
S=C(S)NC1CCN(Cc2ccccc2)CC1	56.4%	30.6%	49%	48%	61.5%	26.1%
CCOC(=O)CC/C(=N/Nc1ccc(Cl)cc1[N+](=O)[O-])C(=O)OCC	11.7%	-39.9%	-31.9%	-7.6%	-24.6%	-0.4%
CCC1(CCBr)C(=O)NC(=Nc2ccccc2)NC1=O (stereo not given)	5.6%	-5.8%	5.9%	-41.1%	9.9%	-14.3%
CC1(C)CC(=O)C(CC(C(=O)C(=O)Nc2cc(C(F)(F)F)ccc2Cl)C(=O)c2ccco2)C(=O)C1 (stereo not given)	-1.55%	30.1%	18.9%	-22.4%	13%	19.1%
C[C@@]12C[C@@H](c3ccccc3O1)N1CCCSC1=N2	20.2%	-16%	4.6%	32.8%	-9.8%	12.4%
BrCCC1(CCBr)CCCCC1	54%	39.4%	44.6%	24.9%	48.6%	57.8%
Cc1cccc(-c2cc(=O)c3c(C)ccnc3[nH]2)c1	10.3%	-1%	-0.85%	-4.5%	-3.3%	-12.9%
